PubChem BioAssay AID892 (National Center for Advancing Translational Sciences (NCATS), 2007)
About 20 (0.03%) of roughly 75,000 compounds were called active. Calls come from the whole dose curve; as a rule, active = well fitted inhibition curve with a large enough effect; inconclusive = small, poorly fitted or top-dose-only effect; inactive = no such curve, though single readings can be large or run the other way. The list is a sample of the results.

These molecules were tested against Breast cancer type 1 susceptibility protein (Homo sapiens) (UniProt P38398) (assay: qHTS Assay for Inhibitors of BRCT-Phosphoprotein Interaction (Red Fluorophore)). Conditions: BRCT-phosphopeptide binding, red fluorescence polarization; series mostly up to 76.9 µM; activity change, negative = inhibition: at the top concentration.
Method: NIH Molecular Libraries Screening Centers Network [MLSCN]
NIH Chemical Genomics Center [NCGC]
PI Name: Natarajan, Amarnath; University of Texas
A complex of BRCT (C-terminal portion of BRCA1, MW ~35 kDa, His-tagged) and fluorescently labeled pBACH1 phosphorylated 10 aa peptide fragment of BACH1, a helicase implicated in DNA repair, is incubated with library members. Inhibitors of BRCT-pBACH1 binding are detected by a decrease in the fluorescence polarization (FP) of the fluorophore. In order to minimize the effect of fluorescence artifacts and to increase the overall robustness of the screen, the compound library members were incubated in separate reactions with rhodamine-labeled probe-protein complexes. Protein and labeled probes were supplied by Dr. Amarnath Natarajan, Department of Pharmacology and Toxicology, University of Texas Medical Branch Galveston, TX.
Assay Buffer: 16mM Na2HPO4, 4 mM NaH2PO4, 150 mM NaCl, 1 mM EDTA, 1 mM DTT, 0.02% NaN3, and 0.01% Tween 20 at pH 7.3.
Assay Controls: 100 nM TAMRA labeled decapeptide dispensed into columns 3 and 4 to generate negative control (full inhibition of
binding, -100 % activity). 100 nM labeled decapeptide/100 nM protein in columns 1, 2, 5 - 48. Titration of unlabeled decapeptide control (from 10 mM, then 1:2 dilution in duplicate) pin-transferred to column 2, rows 1 to 16. Column 1 is neutral.
Three uL of reagents were dispensed to 1536-well Greiner black solid-bottom plates. Compounds and controls (23 nL) were transferred via Kalypsys PinTool. The plates were incubated for 12 min at room temperature, and then read on ViewLux (Perkin-Elmer) High-throughput CCD imager using BODIPY for the rhodamine-labeled decapeptide probe polarization filter sets. During dispense, reagent bottles were kept submerged into 4 deg C water bath and all liquid lines were covered with aluminum foil to minimize probe and protein degradation. All screening operations were performed on a Kalypsys robotic system (Kalypsys, Inc., San Diego, CA) containing one RX-130 and two RX-90 anthropomorphic robotic arms. The timing and order of assay plates passing through the screening system were adjusted such that each compound library plate was assayed against the fluorescein- and rhodamine-labeled assay systems at immediately adjacent time points.
% is set by controls: 0 for no effect and ±100 for the full control effect.

Chain of Breast cancer type 1 susceptibility protein (Homo sapiens) (P38398 whole entry, looked up): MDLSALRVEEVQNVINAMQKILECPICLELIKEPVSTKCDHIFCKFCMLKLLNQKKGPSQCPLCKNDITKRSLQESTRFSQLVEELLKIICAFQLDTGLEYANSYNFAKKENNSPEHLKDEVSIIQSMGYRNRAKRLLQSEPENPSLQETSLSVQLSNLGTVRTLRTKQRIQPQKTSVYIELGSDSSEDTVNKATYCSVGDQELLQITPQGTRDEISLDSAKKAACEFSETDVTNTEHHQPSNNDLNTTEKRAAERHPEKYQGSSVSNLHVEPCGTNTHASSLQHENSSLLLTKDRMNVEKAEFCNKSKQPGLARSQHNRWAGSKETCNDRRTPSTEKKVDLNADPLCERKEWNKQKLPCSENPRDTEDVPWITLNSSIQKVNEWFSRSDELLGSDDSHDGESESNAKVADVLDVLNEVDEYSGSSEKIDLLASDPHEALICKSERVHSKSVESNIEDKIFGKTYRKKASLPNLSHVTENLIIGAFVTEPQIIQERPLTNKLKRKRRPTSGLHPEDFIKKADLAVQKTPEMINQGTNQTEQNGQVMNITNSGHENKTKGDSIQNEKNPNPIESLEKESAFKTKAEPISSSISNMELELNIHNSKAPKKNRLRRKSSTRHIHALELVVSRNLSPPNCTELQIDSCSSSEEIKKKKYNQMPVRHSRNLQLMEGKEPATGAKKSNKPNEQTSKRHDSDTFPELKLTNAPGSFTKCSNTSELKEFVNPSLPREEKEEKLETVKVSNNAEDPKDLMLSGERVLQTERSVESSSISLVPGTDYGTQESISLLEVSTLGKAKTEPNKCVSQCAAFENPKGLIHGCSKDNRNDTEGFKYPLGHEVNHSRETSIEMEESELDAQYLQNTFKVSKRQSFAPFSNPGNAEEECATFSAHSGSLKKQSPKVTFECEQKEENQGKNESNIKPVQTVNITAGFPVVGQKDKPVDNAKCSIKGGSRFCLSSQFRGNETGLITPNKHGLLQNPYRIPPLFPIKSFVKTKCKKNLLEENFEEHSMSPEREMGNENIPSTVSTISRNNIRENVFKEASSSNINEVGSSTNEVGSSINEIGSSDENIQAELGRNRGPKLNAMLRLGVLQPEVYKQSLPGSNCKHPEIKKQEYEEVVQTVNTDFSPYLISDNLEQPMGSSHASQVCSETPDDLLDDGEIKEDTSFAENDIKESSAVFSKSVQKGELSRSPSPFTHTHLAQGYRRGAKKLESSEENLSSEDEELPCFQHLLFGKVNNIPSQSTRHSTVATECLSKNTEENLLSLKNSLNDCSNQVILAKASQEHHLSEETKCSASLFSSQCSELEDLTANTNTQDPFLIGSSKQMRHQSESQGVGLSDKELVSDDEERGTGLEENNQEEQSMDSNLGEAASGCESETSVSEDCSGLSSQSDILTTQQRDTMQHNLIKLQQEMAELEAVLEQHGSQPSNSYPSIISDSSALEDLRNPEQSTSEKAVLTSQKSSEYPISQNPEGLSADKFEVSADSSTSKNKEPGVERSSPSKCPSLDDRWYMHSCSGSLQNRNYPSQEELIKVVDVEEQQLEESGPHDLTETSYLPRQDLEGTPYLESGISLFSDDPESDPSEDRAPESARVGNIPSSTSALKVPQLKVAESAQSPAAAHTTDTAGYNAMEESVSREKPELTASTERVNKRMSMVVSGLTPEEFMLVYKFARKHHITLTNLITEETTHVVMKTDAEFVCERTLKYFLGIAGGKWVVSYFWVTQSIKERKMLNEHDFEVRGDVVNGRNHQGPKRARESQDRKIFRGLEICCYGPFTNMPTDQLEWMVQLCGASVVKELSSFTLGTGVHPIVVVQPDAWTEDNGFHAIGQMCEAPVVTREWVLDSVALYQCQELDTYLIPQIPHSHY

Activity change, negative = inhibition, inactive:
CCOC(=O)Nc1ccc2c(c1)N(C(=O)CN1CCN3CCCC3C1)c1ccccc1CC2 (stereo not given) -0.847%
COc1ccc(C)cc1-n1nnnc1SCC(=O)c1cc(C)n(Cc2ccco2)c1C 0.289%
O=C(CN1CCN(c2ccccc2F)CC1)c1ccc2c(c1)OCO2 -0.354%
COc1ccc(OC)c(NC(=O)CN2CCN(C(=O)c3ccco3)CC2)c1 -0.4%
COCCn1nnnc1C(c1ccccc1Cl)N1CCN(c2ccccc2OC)CC1 (stereo not given) 0.147%
COC(=O)[C@@H]1C[C@@]2(O)[C@H](O)[C@H](O)[C@H](O)C[C@H]2N1CC1CCCCC1 1.56%
CC(C)Oc1ccc(C2NC(=O)NC2=O)cc1 (stereo not given) 0.371%
O=C(CN(Cc1ccccc1)C(=O)c1ccc2c(c1)OCCO2)NCc1ccc2c(c1)OCO2 0.515%
CC(=O)N1CCC2(CCCN(Cc3ccccc3)C2)CC1 -2.8%
COc1ccccc1NC(=O)CSc1nnc(Cc2cccn2C)n1-c1ccc(F)cc1 -0.19%
O=C(CSc1ncccn1)NC(=O)NCc1ccccc1 -0.146%
Cc1ccsc1C(=O)OCC(=O)c1cc(C)n(CC2CCCO2)c1C (stereo not given) -2.25%
COc1ccc(NC(=O)CCNC(=O)Cn2ccc3ccccc3c2=O)c(OC)c1 1.77%
Cc1ccccc1CSc1nnc(-c2cccnc2)n1N -1.84%
COc1cc(C(=O)N(Cc2ccc(N(C)C)cc2)C2CCS(=O)(=O)C2)cc(OC)c1OC (stereo not given) -2.5%
CCCCCCN(C(=O)CCCCCN1C(=O)NC(c2ccc(C(F)(F)F)cc2)C(C(=O)OCc2ccccc2)=C1C)C(C(=O)NCCCC)c1ccc(OCC(=O)OC)c(C(=O)OC)c1 (stereo not given) -1.73%
CC1CCc2sc3nc(N4CCN(CCO)CC4)n4ncnc4c3c2C1 (stereo not given) -1.52%
Cc1ccc(NC(=O)N2CCC(C(=O)NCc3ccc(F)cc3)CC2)cc1 -0.897%
CC(CCC(=O)O)C1CCC2C3C(O)C[C@@H]4CC(O)CC[C@@]4(C)C3CC[C@@]12C (stereo not given in full)
Cn1c(=O)c2[nH]c(NCC3CCCO3)nc2n(-c2ccccc2)c1=O (stereo not given) 0.15%
FC(F)(F)c1cccc(Nc2ncnc3ccccc23)c1 0.0326%
CCOC(=O)C1CCN(C(=O)Nc2ccc(Cl)cc2)CC1 -0.981%
CCS(=O)(=O)N1CCC(C(=O)N2CCN(c3ccccc3)CC2)CC1 -1.29%
CCN(CC)CCNC(=O)C1c2ccccc2C(=O)N(C)C1c1cn(C)c2ccccc12 (stereo not given) 1.12%
CCCCC(=O)Nc1cc(C)c2c(=O)oc3ccccc3c2n1 1.23%
COc1ccc(CCNC(=O)CSc2nnc(-c3cccc(F)c3)o2)cc1OC -0.833%
COC(=O)C1=C(C)OC(N)=C(C#N)C1c1cc(OC)ccc1OC (stereo not given) -1.63%
C[C@H](CCC(=O)NCC(=O)O)[C@H]1CC[C@H]2[C@H]3[C@@H](C[C@@H](O)[C@]12C)[C@]1(C)CC[C@H](O)C[C@@H]1C[C@@H]3O 1.09% [at 34.4 µM]
CCOc1ccccc1NC(=O)c1cc(S(=O)(=O)N2CCC3(CC2)OCCO3)ccc1F -0.357%
COC(=O)CC1C(C)(C)C(OC(C)=O)C2CC3=C4CC(=O)OC(c5ccoc5)[C@]4(C)CCC3[C@@]1(C)C2=O (stereo not given in full) -0.484%
CCOc1cc(CO)ccc1OCC(=O)N1CCCCC1 0.944%
O=C(Nc1nc2cc3c(cc2s1)OCCO3)c1cccc(S(=O)(=O)N2CCOCC2)c1 0.128%
CN(C(=O)COc1nnc(-c2cccs2)c(-c2cccs2)n1)c1ccccc1 0.0324%
COCC(C)n1c(SCc2ccc(C(=O)OC)o2)nc2ccccc2c1=O (stereo not given) 0.312%
CO[C@H]1COC(=O)[C@@H](OCc2ccccc2)/C=C\[C@H](C)[C@@H](OC)COC(=O)[C@H](OCc2ccccc2)/C=C\[C@@H]1C 3% [at 15.4 µM]
CCC(c1nnnn1C1CCCC1)N1CCN(C(=O)c2ccco2)CC1 (stereo not given) -1.2%
CC1CCCCN1CC(=O)NCc1ccc2c(c1)OCO2 (stereo not given) 1.54%
O=C(NCc1ccccn1)c1c(O)c2c([nH]c1=O)CCCC2 0.105%
O=C(CC1OC(=O)c2ccccc21)NC1CCCCC1 (stereo not given) -2.01%
COc1ccc(-c2nc(CS(=O)CC(=O)NCc3ccccn3)c(C)o2)cc1 (stereo not given) -19%
Cc1nnc(SCc2cc(=O)[nH]c(N3CCN(Cc4ccccc4)CC3)n2)s1 0.597%
CC(C)NC[C@H](O)c1ccc2ccccc2c1
Cc1nc2nc3c(cn2n1)C(=O)CC(c1ccccc1)C3 (stereo not given) 2%
COCCCNC(=O)Cn1cc(C(=O)C2CC2)c2ccccc21 0.296%
CN(c1ccc(C(=O)N2CCc3ccccc3C2)cc1)S(C)(=O)=O 0.655%
COCCCNC(=O)COc1cc(C)c(Cl)c(C)c1 -0.153%
Cc1cccc(OCc2nnc(SCC(=O)N3CCN(C(=O)c4ccco4)CC3)n2C)c1C -1.17%
CCCOC(=O)Nc1sc2c(c1C(=O)OCC)CCC2 -0.873%
CCOC(=O)c1cnc(-n2nc(C)cc2C)nc1-n1nc(C)cc1C 1.6%
CN(C(=O)CSc1nnnn1-c1ccccc1)C1CCCCC1 0.11%
Cc1ccc(Cn2ccc(NC(=O)c3cc(C(C)C)on3)n2)cc1 -1.44%
COc1ccccc1N1CCN(C(=O)c2c(-c3c(Cl)cccc3Cl)noc2C)CC1 -1.13%
Cc1ccccc1NC(=O)Cc1nnc(SCC(=O)N2CCN(c3ccccc3)CC2)n1C -0.997%
CCCCCCC(=O)N(O)C1CC(=O)N(c2ccccc2)C1=O (stereo not given) 0.0619%
C=CCNC(=O)C12CC3CC(C1)CC(C(=O)NCC=C)(C3)C2 1.88%
COC(=O)N1CCC2(CCCN(c3ccncc3)C2)CC1 0.168%
O=C1NC(c2cc3c(cc2Cl)OCO3)Oc2ccccc21 (stereo not given) -0.188%
COC(=O)[C@H](C)[C@H]1C[C@]1(C)[C@H](NC(=O)OCc1ccccc1)c1ccccc1 -0.78%
CN(c1ccccc1)c1ccc(/C=c2\s/c(=C(/C#N)C(=O)C(C)(C)C)n(Cc3ccco3)c2=O)cc1 0.0549%
Cc1cccc(NC(=O)CSC(N)=O)c1C 1.83%
Cc1ccc(N)cc1-n1c(C)ccc1C -0.377%
CCCCOc1ccc(NC(=O)CSCC(=O)OCC)cc1 1.6%
CCOCCc1c(O)nc(SCC(=O)NCc2ccco2)[nH]c1=O 0.81%
Cc1cc(NS(=O)(=O)c2ccccc2)no1 0.303%
CCOC(=O)C1CCc2nc3ccccc3c(=O)n21 (stereo not given) 0.238%
Cc1ccccc1N1CCN(S(=O)(=O)C[C@@]23CC[C@H](C[C@H]2NC(=O)[C@@H](N)CCS(C)(=O)=O)C3(C)C)CC1 1.13%
CC(=O)N1CCN(c2ccc(NCc3ccc(C(C)C)cc3)cc2)CC1 -0.552%
O=C(CC1(O)C(=O)N(CN2CCOCC2)c2ccccc21)c1ccccc1 (stereo not given) -1.06%
O=C(CCSc1ccccc1)NCCSc1ccccn1 -0.965%
Cc1cc(C)c2cc(CN(Cc3cccs3)Cc3nnnn3CC3CCCO3)c(=O)[nH]c2c1 (stereo not given) 0.129%
N#CCC(=O)NC(=O)NCC1CC1 -0.938%
O=C1Nc2ccccc2C12Nc1ccccc1S2 (stereo not given) -1.05%
Cc1nc2ccc(C(=O)N3CCSCC3)cc2s1 0.85%
CN1CCN(c2ncncc2-c2ccc(C(=O)N(C)C)cc2)CC1 0.793%
CC1(C)SC2C(NC(=O)COc3ccccc3)C(=O)N2C1C(=O)O (stereo not given) 1.66%
CCn1cc(C(=O)N2CCN(C3CCCCC3)CC2)c2cc(OC)c(OC)cc2c1=O -2.62%
CN1[C@@H]2CC[C@H]1CC(NC(=O)c1nn(C)c3ccccc13)C2 (stereo not given in full) -2.5%
CC(C)(C)Oc1ncc(Br)c(OC(C)(C)C)n1 -0.0878%
C[N+](C)(C)CCCCCNCC12CC3CC(CC(C3)C1)C2 2.52%
CCCC(C(=O)N1CCOCC1)N1C(=O)C2C3C=CC(C3)C2C1=O (stereo not given) -0.786%
CN1CCCC(OC(=O)COc2ccc(Br)cc2)C1 (stereo not given) 0.984%
CCC1=C(OC(=O)N(CC)CC)N2C(=O)OC(=NCCc3c[nH]c4ccccc34)[C@]2(C)[C@H]2C1=CC[C@H]1C(=O)N(CC)C(=O)[C@H]12 -2.69%
COC(=O)C1C(=O)c2c([nH]c(C(=O)OCCSC)c2C)CC1C (stereo not given) -0.968%
CC(C)(C)[Si](OCC[C@@H]1C[C@@]1(C)[C@@H](NP(=O)(c1ccccc1)c1ccccc1)c1ccccc1)(c1ccccc1)c1ccccc1 0.34%
COc1ccc(-c2oc3cc(OC)ccc3c2C(=O)c2ccc(C#N)cc2)cc1 -0.0684%
CCOC(=O)c1c(C)[nH]c(C)c1C(=O)CSc1nc(N)cc(N)n1 3.67%
O=C1c2ccccc2C(O)N1Cc1ccccc1Cl (stereo not given) 0.325%
CSc1nnc2c(n1)OC(c1ccsc1)N(C(C)=O)c1ccccc1-2 (stereo not given) -0.404%
COC(=O)c1ccc(CSc2ccccc2C)o1 -1.04%
COc1ccc(-c2nc3cnc(Oc4ccccc4)nc3n(Cc3cccs3)c2=O)cc1 -1.57%
CC1=NC2(CCCc3c2no[n+]3[O-])N(O)C1(C)C (stereo not given) -0.694%
COc1cc(C2C(C(=O)c3ccc(C)o3)=C(O)C(=O)N2Cc2cccnc2)ccc1O (stereo not given) 0.46%
Cc1c(-c2nn(C)c(=O)c3ccccc23)oc2ccc(F)cc2c1=O 0.563%
O=C(C1CCN(CC2CCCCC2)CC1)N1CCCC1 -0.503%
COC(=O)[C@@H]1C[C@@]2(O)[C@@H](O)[C@@H](O)[C@@H](O)C[C@H]2N1Cc1ccc(C)s1 1.57%
CC(C)(C)c1ccc(C(=O)CSc2ncn[nH]2)cc1 -3.08%
C=CCSc1nnc(Cn2c(=O)sc3ccccc32)n1C -0.684%
CCCC(=O)Nc1ccc(Cl)c(NC(=O)c2ccc(Br)o2)c1 -0.589%
NC(=O)CSc1oc(-c2cccs2)nc1S(=O)(=O)c1ccccc1 -0.411%
COC(=O)c1cn(C)c2ccc(S(=O)(=O)N3CC(C)CC(C)C3)cc2c1=O (stereo not given) 0.974%
COc1ccc(-c2nnc(SCC(=O)NC3CCCCC3)o2)cc1OC -0.73%
Cc1ccccc1-c1nc(N(C)Cc2ccco2)c2ccccc2n1 -1.42%
CC(C)OCCCNC(=O)CNC(=O)c1cccs1 2%
Cc1ccc2cccc(O)c2[n+]1[O-] 0.606%
O=C(c1ccc(=O)[nH]c1)N(Cc1ccco1)C1(C(=O)NC2CCCCC2)CCCCC1 0.273%
